Measurements reported in PubChem BioAssay (NCI).
About 79,000 compounds went through this panel and 15% of them were active in at least one assay; those are over-represented in the sample as a whole. A number with no mark means an inactive call. The source made the active and inactive calls. No stated cut-off is given here; in the data, active means growth inhibition above about 70%; inactive means the rest.

Experiments:
[1] = NCI Yeast Anticancer Drug Screen. Data for the rad52 strain (AID 147);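 further: 0% = growth of vehicle-treated control cultures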; conditions: S. cerevisiae rad52 mutant growth inhibition, hits give high values
How it was run: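 Inhibition of yeast growth, referenced to vehicle controls, was the measured output for a strain with defective DNA damage repair.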

[2] = NCI Yeast Anticancer Drug Screen. Data for the wt1 strain (AID 149);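 further: 0% = growth of vehicle-treated wt1 cultures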; conditions: S. cerevisiae wt1 strain (SPY 50644) growth inhibition, hits give high values
How it was run: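 Compounds are added to wt1 yeast cultures. Growth is then measured. Inhibition is expressed relative to vehicle-treated controls.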

[3] = NCI Yeast Anticancer Drug Screen. Data for the rad50EPP+ strain (AID 151);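 further: 0% = growth of vehicle-treated control cultures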; conditions: S. cerevisiae rad50 mutant strain, hits give high values
How it was run: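 Genetically defined yeast (rad50EPP+, DNA damage repair alteration) is grown with compound, and inhibition of growth is expressed relative to vehicle-treated controls.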

[4] = NCI Yeast Anticancer Drug Screen. Data for the mgt1 strain (AID 153); conditions: S. cerevisiae mgt1 mutant growth inhibition, hits give high values
How it was run: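 In the mgt1 strain, test compounds were added and growth inhibition was determined relative to vehicle-treated controls.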

[5] = NCI Yeast Anticancer Drug Screen. Data for the rad50 strain (AID 155);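 further: 0% = growth of vehicle-only cultures of the same strain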; conditions: S. cerevisiae rad50 strain growth inhibition, hits give high values
How it was run: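 Inhibition values express reduced yeast growth in compound-treated cultures relative to vehicle-treated controls.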

[6] = NCI Yeast Anticancer Drug Screen. Data for the mec2-1 strain (AID 157); conditions: S. cerevisiae mec2-1 strain, hits give high values
How it was run: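 Each compound was tested on mec2-1 yeast, a strain altered in DNA damage repair or cell cycle control. Growth inhibition is reported relative to vehicle.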

[7] = NCI Yeast Anticancer Drug Screen. Data for the rad14 strain (AID 159);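 further: 0% = growth of vehicle-treated control cultures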; conditions: S. cerevisiae rad14 strain growth inhibition, hits give high values
How it was run: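 A mutant yeast strain defective in DNA damage repair is treated with compound; inhibition of its growth is scored against untreated, vehicle-exposed cultures.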

[8] = NCI Yeast Anticancer Drug Screen. Data for the sgs1 mgt1 strain (AID 161);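 further: 0% = growth of cultures given vehicle only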; conditions: S. cerevisiae sgs1 mgt1 strain, hits give high values
How it was run: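 Test agents were incubated with a DNA-repair-mutant yeast strain. Growth was then read and compared against vehicle-treated controls.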

[9] = NCI Yeast Anticancer Drug Screen. Data for the CLN2oe strain (AID 163);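 further: 0% = growth of vehicle-only control cultures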; conditions: S. cerevisiae CLN2oe strain, hits give high values
How it was run: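 First, the altered yeast strain was treated with each compound; second, its growth was measured; finally, inhibition was derived by comparison with vehicle controls.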

[10] = NCI Yeast Anticancer Drug Screen. Data for the cln2 rad14 strain (AID 165);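 further: 0% = growth equal to vehicle treated cultures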; conditions: S. cerevisiae cln2 rad14 strain, hits give high values
How it was run: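 Test compounds were added to cln2 rad14 yeast cultures; inhibition of growth was then determined by comparison with vehicle treatment.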

[11] = NCI Yeast Anticancer Drug Screen. Data for the bub3 strain (AID 167); conditions: S. cerevisiae bub3 mutant strain, hits give high values
How it was run: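 Steps: expose the mutant yeast strain to compound; grow alongside vehicle-treated cultures; measure growth; express inhibition against the vehicle cultures.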

[12] = NCI Yeast Anticancer Drug Screen. Data for the wt2 strain (AID 169);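 further: 0% = growth of vehicle-treated yeast cultures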; conditions: S. cerevisiae wt2 strain growth inhibition, hits give high values
How it was run: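 The panel's yeast strains carry defined changes in DNA repair or cell cycle genes. Each strain is grown with compound, and growth loss is scored relative to vehicle.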

[13] = NCI Yeast Anticancer Drug Screen. Data for the mlh1 strain (AID 171);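 further: 0% = growth of vehicle-treated control cultures of the same strain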; conditions: S. cerevisiae mlh1 strain growth inhibition, hits give high values
How it was run: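 Inhibition values reflect reduced yeast growth in the presence of compound, referenced to vehicle controls, using a strain chosen for its alteration in DNA repair or cell cycle control.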

[14] = NCI Yeast Anticancer Drug Screen. Data for the sgs1 strain (AID 173);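 further: 0% = growth of vehicle-only control cultures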; conditions: S. cerevisiae sgs1 mutant, hits give high values
How it was run: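 Vehicle-treated cultures served as reference for growth inhibition of a yeast strain altered in DNA damage repair or cell cycle control after compound exposure.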

[15] = NCI Yeast Anticancer Drug Screen. Data for the mlh1 rad18 strain (AID 175); conditions: S. cerevisiae mlh1 rad18 strain growth inhibition, hits give high values
How it was run: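 Inhibition values reflect reduced growth of mutant yeast versus vehicle-treated controls following compound exposure; the mutations affect DNA damage repair.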

[16] = NCI Yeast Anticancer Drug Screen. Data for the rad18 strain (AID 177); conditions: S. cerevisiae rad18 mutant growth inhibition, hits give high values
How it was run: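 Steps: expose repair-mutant yeast to compound; measure growth; express as inhibition relative to vehicle control.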

[17] = at 5.0 µM (retest, dose inferred, filed as 0.5)
[18] = at 50.0 µM (retest, dose inferred, filed as 5.0)

Cc1ccc(S(=O)(=O)Nc2cccc3cccnc23)cc1
growth inhibition ([1]; at 1.2 µM): 10% | growth inhibition ([1]; at 3.7 µM): 14% | growth inhibition ([1]; at 11.0 µM): 25% | growth inhibition ([1]; at 33.0 µM): 75% (active) | growth inhibition ([1]; at 100.0 µM): 52% | growth inhibition ([2]; at 1.2 µM): 15% | growth inhibition ([2]; at 3.7 µM): 14% | growth inhibition ([2]; at 11.0 µM): 18% | growth inhibition ([2]; at 33.0 µM): 71% (active) | growth inhibition ([2]; at 100.0 µM): 39% | growth inhibition ([3]; at 1.2 µM): 16% | growth inhibition ([3]; at 3.7 µM): 17% | growth inhibition ([3]; at 11.0 µM): 16% | growth inhibition ([3]; at 33.0 µM): 62% | growth inhibition ([3]; at 100.0 µM): 66% | growth inhibition ([4]; at 1.2 µM): 14% | growth inhibition ([4]; at 3.7 µM): -5% | growth inhibition ([4]; at 11.0 µM): 25% | growth inhibition ([4]; at 33.0 µM): 77% (active) | growth inhibition ([4]; at 100.0 µM): 79% (active) | growth inhibition ([5]; at 1.2 µM): 15% | growth inhibition ([5]; at 3.7 µM): 25% | growth inhibition [5, 17]: 46% | growth inhibition ([5]; at 11.0 µM): 22% | growth inhibition ([5]; at 33.0 µM): 79% (active) | growth inhibition [5, 18]: 97% (active) | growth inhibition ([5]; at 50.0 µM): 46% | growth inhibition ([5]; at 100.0 µM): 84% (active) | growth inhibition ([6]; at 1.2 µM): 7% | growth inhibition ([6]; at 3.7 µM): 18% | growth inhibition [6, 17]: 49% | growth inhibition ([6]; at 11.0 µM): 23% | growth inhibition ([6]; at 33.0 µM): 79% (active) | growth inhibition [6, 18]: 98% (active) | growth inhibition ([6]; at 50.0 µM): 20.2% | growth inhibition ([6]; at 100.0 µM): 60% | growth inhibition ([7]; at 1.2 µM): -19% | growth inhibition ([7]; at 3.7 µM): -16% | growth inhibition ([7]; at 11.0 µM): 16% | growth inhibition ([7]; at 33.0 µM): 72% (active) | growth inhibition ([7]; at 100.0 µM): 56% | growth inhibition [8, 17]: -15% | growth inhibition [8, 18]: 41% | growth inhibition ([8]; at 50.0 µM): 59% | growth inhibition ([9]; at 1.2 µM): 15% | growth inhibition ([9]; at 3.7 µM): 12% | growth inhibition ([9]; at 11.0 µM): 41% | growth inhibition ([9]; at 33.0 µM): 69% | growth inhibition ([9]; at 100.0 µM): 46% | growth inhibition [10, 17]: 25% | growth inhibition [10, 18]: 54% | growth inhibition ([10]; at 50.0 µM): 48% | growth inhibition ([11]; at 1.2 µM): -11% | growth inhibition ([11]; at 3.7 µM): -14% | growth inhibition [11, 17]: 29% | growth inhibition ([11]; at 11.0 µM): -3% | growth inhibition ([11]; at 33.0 µM): 50% | growth inhibition [11, 18]: 23% | growth inhibition ([11]; at 50.0 µM): 27.7% | growth inhibition ([11]; at 100.0 µM): 15% | growth inhibition ([12]; at 1.2 µM): -13% | growth inhibition ([12]; at 3.7 µM): -5% | growth inhibition ([12]; at 11.0 µM): 8% | growth inhibition ([12]; at 33.0 µM): 53% | growth inhibition ([12]; at 100.0 µM): 59% | growth inhibition ([13]; at 1.2 µM): 14% | growth inhibition ([13]; at 3.7 µM): 3% | growth inhibition ([13]; at 11.0 µM): 9% | growth inhibition ([13]; at 33.0 µM): 78% (active) | growth inhibition ([13]; at 100.0 µM): 62% | growth inhibition ([14]; at 1.2 µM): 1% | growth inhibition ([14]; at 3.7 µM): 4% | growth inhibition ([14]; at 11.0 µM): 44% | growth inhibition ([14]; at 33.0 µM): 82% (active) | growth inhibition ([14]; at 100.0 µM): 63% | growth inhibition [15, 17]: 44% | growth inhibition [15, 18]: 100% (active) | growth inhibition ([15]; at 50.0 µM): 71% (active) | growth inhibition ([16]; at 1.2 µM): 9% | growth inhibition ([16]; at 3.7 µM): 4% | growth inhibition ([16]; at 11.0 µM): 25% | growth inhibition ([16]; at 33.0 µM): 74% (active) | growth inhibition ([16]; at 100.0 µM): 71% (active)
